# HepG2 viability: kills HepG2 cells in TGF-b inhibitor counter-screen; HepG2 CAGA-GFP viability, ATP luminescence, 18 h; Potency, µM (doses to about 46.1 µM), without a hit: at the highest dose activity change, negative = cytotoxicity, usual class: cytotoxic; 410,000 compounds, 0.76% hits; AID 588856; further: potency means the concentration at half of the fitted maximal effect
#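 CellTiter-Glo luminescence gave cytotoxicity after 18 hours at 37 degrees C. The cells were HepG2 CAGA-GFP in 1% FBS DMEM, stimulated with 500 pg/mL TGF-beta after compound addition. %Activity was normalised to no-cell wells (complete cell-killing) and DMSO (no toxicity), and curves were fitted and classified.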
# DT40 TDP1 no CPT: qHTS for Inhibitors of human tyrosyl-DNA phosphodiesterase 1 (TDP1): qHTS in cells in absence of CPT; 420,000 compounds, 15% hits; Potency, µM (series often up to 46.2 µM), without a hit: at the highest dose activity change, negative = growth inhibition, most hits filed as inhibitors; DT40 Tdp1-/- hTDP1 cells, no CPT, ATP luminescence, 48 h; further: potency means the concentration at half of the fitted maximal effect; on the % scale 0 is the no-effect control and ±100 the full control effect; nearly all actives have a fitted effect of over 55% in size
#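 No-CPT arm: Tdp1-/-;hTDP1 DT40 cells (400/well) plus compounds, incubated ≥48 hr at 37 °C. Readout CellTiter-Glo luminescence.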
# IL1B secr inh: inhibitors of inflammasome signaling (IL-1 beta secretion); THP-1 LPS/ATP IL-1B secretion, AlphaLISA, 16 h; active compounds read low; activity change, % at 57.5 µM; 360,000 compounds, 4.7% hits; AID 743279; in the data active means activity change below about -50%; inconclusive means mostly about -30% to -49%; further: on the % scale 0 is the no-effect control and ±100 the full control effect
#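 THP-1 cells pretreated 1 hr with compounds (up to 57.5 uM final), then stimulated with LPS (250 ng/mL final) plus ATP (1.25 mM final); secreted IL-1B measured by AlphaLISA after 16 hr, decreased signal indicating inhibition.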
# TDP1 cell CPT: growth inhibition of DT40 Tdp1-/-;hTDP1 cells with camptothecin (screen for TDP1 inhibitors); chicken DT40 Tdp1-/-;hTDP1 cells + 20 nM CPT, ATP luminescence, 48 h; Potency, µM (titrated, usually from 46.2 µM), inactives show at the top dose activity change, negative = growth inhibition, hits mostly inhibitors; 420,000 compounds, 12% hits; AID 686979; further: potency means the concentration at half of the fitted maximal effect; on the % scale 0 is the no-effect control and ±100 the full control effect; nearly all actives have a fitted effect of over 55% in size
#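 Cell growth measured by CellTiter-Glo luminescence after a minimum 48 h, 37 C compound exposure with 20 nM CPT in Tdp1-knockout DT40 cells stably expressing hTDP1, seeded 400/well; qHTS titration format.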
# TDP1 block: blocks human tyrosyl-DNA phosphodiesterase 1; Q9NUW8; recombinant TDP1, AlphaScreen DNA substrate cleavage; Potency, µM (titrated, usually from 130 µM), without a hit: top-dose activity change, negative = inhibition, most hits filed as inhibitors; 350,000 compounds, 0.28% hits; further: potency means the concentration at half of the fitted maximal effect; on the % scale 0 is the no-effect control and ±100 the full control effect; nearly all actives have a fitted effect of over 40% in size
# Target sequence (Q9NUW8 whole entry, looked up): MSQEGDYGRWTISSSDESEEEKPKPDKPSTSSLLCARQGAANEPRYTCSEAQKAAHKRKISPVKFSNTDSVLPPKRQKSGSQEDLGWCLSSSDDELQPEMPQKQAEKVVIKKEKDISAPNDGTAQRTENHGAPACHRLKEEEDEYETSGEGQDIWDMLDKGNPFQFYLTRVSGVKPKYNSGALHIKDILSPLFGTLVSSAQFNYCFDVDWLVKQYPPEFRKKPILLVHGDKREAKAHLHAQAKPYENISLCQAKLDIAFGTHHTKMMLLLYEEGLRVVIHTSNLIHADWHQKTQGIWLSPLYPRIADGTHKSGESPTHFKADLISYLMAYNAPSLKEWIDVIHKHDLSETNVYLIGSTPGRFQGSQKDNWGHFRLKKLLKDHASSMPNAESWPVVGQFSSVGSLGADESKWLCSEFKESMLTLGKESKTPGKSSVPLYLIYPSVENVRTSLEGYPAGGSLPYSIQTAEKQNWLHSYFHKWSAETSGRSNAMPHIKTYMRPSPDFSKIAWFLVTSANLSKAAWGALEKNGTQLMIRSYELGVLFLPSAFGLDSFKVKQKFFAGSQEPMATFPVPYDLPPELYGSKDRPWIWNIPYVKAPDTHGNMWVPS
#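 Steps: enzyme plus compound, 15 min RT; add biotin/phosphotyrosine-FITC oligonucleotide (15 nM final), react 5 min; add donor/acceptor beads (10 ug/ml final), 10 min; read AlphaScreen. Tdp1 at 1 nM final.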
# TGFb SMAD3 inh: TGF-b pathway inhibition; HepG2 CAGA-GFP TGF-b/SMAD3 reporter, GFP fluorescence, 18 h; TGF-beta stimulated, 500 pg/mL final; Potency, µM (top dose mostly 46.1 µM), for inactives: top-dose activity, negative = inhibition, most hits filed as inhibitors; 410,000 compounds, 1.2% hits; AID 588855; further: potency means the concentration at half of the fitted maximal effect; on the % scale 0 is the no-effect control and ±100 the full control effect; nearly all actives have a fitted effect of over 65% in size
#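 Read-out: total well GFP (ex488/em500-530) summed from mean per-cell fluorescence. Cells: HEPG2 CAGA-GFP, 1% FBS DMEM, 18 h at 37 degrees C with 500 pg/mL final TGF-beta. Unstimulated wells served as the full-inhibition control; stimulated DMSO wells = 0%.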
# * marks the source's active call; other numbers are inactive results; ? = inconclusive; . = no result shown; [ ] = another dose, or the depositor's remark. An excerpt weighted towards active compounds, which were near 18% of everything screened. Unless noted, the call rests on the fitted dose curve; in most records, active means well fitted curve in the direction sought with a large enough effect; inconclusive means small, poorly fitted or top-dose-only effect, or another doubt; inactive means no such curve, though single readings can be large; an effect the other way counts as inactive or inconclusive.
SMILES,HepG2 viability,DT40 TDP1 no CPT,IL1B secr inh,TDP1 cell CPT,TDP1 block,TGFb SMAD3 inh
CCOC(=O)c1c(C)n(Cc2ccccc2)c2ccc(OCC(O)CN3C(=O)CNC3=O)cc12 (stereo unspecified),-15%,15µM*,-26,?,4%,1%
CC[C@H](C)[C@H](NC(=O)[C@H](CCCN=C(N)N)NC(=O)[C@H](CCCN=C(N)N)NC(=O)[C@H](CC(C)C)NC(=O)[C@H](Cc1ccccc1)NC(=O)CNC(=O)CNC(=O)[C@@H](N)Cc1ccc(O)cc1)C(=O)N[C@@H](CCCN=C(N)N)C(=O)N1CCC[C@H]1C(=O)N[C@@H](CCCCN)C(=O)N[C@@H](CC(C)C)C(=O)N[C@@H](CCCCN)C(=O)O,.,2%[4.12 µM],.,8%[4.12 µM],10%,.
COc1cccc(/C=C/c2nc3ccccc3c(=O)n2-c2ccc(Cl)cc2)c1OC,-24%,?,.,15µM*,-8%,-22%
C[C@H]1[C@@H](O)[C@@H](C)/C=C\C=CCC\C=C/C=C\C=C/C=C[C@@H](O[C@H]2O[C@@H](C)[C@@H](O)[C@@H](N)[C@@H]2O)C[C@@H]2O[C@@](O)(C[C@@H](O)[C@H]2C(=O)O)C[C@@H](O)[C@@H](O)CC[C@@H](O)C[C@@H](O)C[C@@H](O)CC(=O)O[C@H]1C,.,.,.,.,3%[21 µM],.
CCCCCC[N+](=O)[O-],2%,4%,-5,1%,1%,-2%
CC1(C)C(=O)[C@@H]2OC2[C@@]2(C)C1CC(O)[C@]1(C)C2CC[C@@]2(C)C(c3ccoc3)OC(=O)C3OC312 (stereo partly specified),.,?,.,-26%,7%,.
C=CC(=C)C,.,.,.,.,12%,.
CCCCn1c(N)c(C(=O)NCCN2CCOCC2)c2nc3ccccc3nc21,-1%,23µM*,-54*,15µM*,2%,-12%
C[n+]1c(-c2ccccc2)c2cc(N)ccc2c2ccc(N)cc21,-17%,0.16µM*,0,0.52µM*,.,4.5µM*
COc1ccc(C(Nc2cccc([N+](=O)[O-])c2)P(=O)(OC(C)C)OC(C)C)cc1 (stereo unspecified),-58%,16µM*,-12,16µM*,.,?
Cc1ccc(N2CCNCC2C)cc1 (stereo unspecified),-6%,?,-2,?,.,?
CCOCCOC(C)=O,.,0%[92.5 µM],.,6%[92.5 µM],12%,.
COC(=O)C(O)(c1ccc(NC(=O)c2ccccc2)cc1)C(F)(F)F (stereo unspecified),1%,-18%,0,4%,.,-15%
CCCc1nn(C)c2c1C(c1ccncc1)C(C#N)=C(N)O2 (stereo unspecified),-20%,29µM*,-3,?,.,0%
O=C(CN1CC=C(c2ccccc2)CC1)NC(=O)NC1CCCCC1,-20%,?,-6,-19%,0%,5%
CCOC(=O)c1cnc(N2CC2)nc1N,-3%,0.92µM*,-8,0.46µM*,.,-8%
CC(C)C(=O)c1cn(Cc2ccc(C#N)cc2)c2ccccc12,-2%,?,-10,29µM*,-9%[56.1 µM],-14%
COc1ccc(OCC(=O)N2CCN(C3CCC(c4ccccc4)CC3)CC2)cc1 (stereo unspecified),-22%,18µM*,-3,?,-10%,-16%
Cc1c(C(=O)NCc2nccs2)cnn1-c1ncc2c(n1)-c1ccccc1CC2,.,21µM*,.,9.2µM*,.,.
C[C@H](O)[C@H]1CC[C@H]2[C@@H]3CCC4=CC(=O)CC[C@]4(C)[C@H]3CC[C@]12C,1%,-20%,-1,-26%,-11%,4%
Cc1ccc2c(c1)C1CN(C)CCC1N2C(=O)Nc1ccc(Cl)cc1 (stereo unspecified),-31%,26µM*,-72*,?,2%,-27%
Cc1ccc(OP2(=O)Nc3cc(C)c(C)cc3S2)cc1 (stereo unspecified),-7%,?,-69*,?,.,?
COc1cccc(-n2c(/C=C/c3ccccc3O)nc3ccccc3c2=O)c1,-32%,26µM*,.,?,-1%[12.3 µM],0%
Cc1ccc(N2C(=O)NC(=O)C(CCc3ccccn3)(Cc3cccc(Cl)c3Cl)C2=O)cc1 (stereo unspecified),20%,3%,10,-9%,3%,-8%
Cc1cc(-c2ccccc2)cc(C)[n+]1Cc1ccccc1,-3%,1.6µM*,-2,1.5µM*,-2%,?
SMILES,HepG2 viability,DT40 TDP1 no CPT,IL1B secr inh,TDP1 cell CPT,TDP1 block,TGFb SMAD3 inh
COc1ccc(C(C)=O)cc1CN1CC=C(c2ccccc2)CC1,-9%,?,21,?,7%,-1%
Cc1ccc(-n2c(/C=C/c3cccc4ccccc34)nc3ccccc3c2=O)cc1,-33%,21µM*,.,?,8%,?
CC(=O)O[C@H]1CC[C@@]2(C)C(=CC[C@@H]3[C@@H]2CC[C@]2(C)C(=O)CC[C@@H]32)C1,10%,?,-23,?,.,22%
CN1C2CC(OC(=O)C(CO)c3ccccc3)CC1C1OC12 (stereo unspecified),0%,-18%,1,-6%,-2%,-8%
CN1CCN(Cc2nnc3n2-c2ccc(Cl)cc2C(c2ccccc2)=NC3)CC1,-1%,?,18,-7%,-3%,-4%
Cc1cc(N2CCCCC2)nc2ccc(NC(=O)CCC(=O)N3CCN(c4cccc(Cl)c4)CC3)cc12,-7%,3.7µM*,.,6.5µM*,3%,?
O=c1c2ccccc2nc(/C=C/c2ccccc2)n1-c1ccc(O)cc1,-28%,23µM*,?,?,.,?
CC(=O)OC1CCC2(C)C(CCC3C2CC(=O)C2(C)C3CC(N3CC3)C2C(C)=O)C1 (stereo unspecified),-13%,13µM*,-72*,7.3µM*,.,0%
C=C1C(=O)OC2CC3(C)OC3CCC(C)=CC(OC(C)=O)C12 (stereo unspecified),-100%,2.6µM*,-100*,2.3µM*,.,18µM*
CN1CCCN(C(=O)COc2cccc(C(F)(F)F)c2)CC1,7%,19%,8,-4%,1%,0%
COc1ccc(Cl)cc1NC(=O)CCn1c(=O)oc2ccccc21,15%,-3%,-9,-14%,3%,?
COCCOCCO,.,-12%[92.5 µM],.,-3%[92.5 µM],.,.
Clc1ccccc1CNCCc1c[nH]c2ccccc12,-35%,?,-7,-24%,.,-16%
CCN(CC)C(=O)c1ccc(NC(=O)c2ccc(N3CCCC3=O)cc2)cc1,-23%,-4%,-14,9%,2%,-15%
CCC(=O)O[C@H]1CC[C@H]2[C@@H]3CCC4=CC(=O)CC[C@]4(C)[C@H]3CC[C@]12C,15%,?,-72*,?,-6%[56.1 µM],20%
Cn1c(=O)oc2cc(S(=O)(=O)N3CCCC(C(=O)NCc4ccc5c(c4)OCO5)C3)ccc21 (stereo unspecified),-17%,-25%,-20,-2%,2%,-9%
O=C(Cl)OCc1ccccc1,.,.,.,.,9%,.

# High-throughput results (PubChem BioAssay)
